Results taken from article PMC7862700, “An all-to-all approach to the identification of sequence-specific readers for epigenetic DNA modifications on cytosine”.

Columns and labels:
Test in all cases: DAPPL (digital affinity profiling via proximity ligation, sequencing); 10 mM Tris-HCl pH 7.5, 50 mM NaCl, 1 mM DTT, 4% glycerol, room temperature, 30 min; GST-TFs on glutathione beads, 16-mer random dsDNA library, 0.1% formaldehyde crosslink after washing; high values mean tight binding
Details in all cases: protein: recombinant; tags: N-terminal GST; dsDNA, one strand shown
ERF = target: T1, ERF (Homo sapiens, UniProt P50548 1-548)
T1 sequence: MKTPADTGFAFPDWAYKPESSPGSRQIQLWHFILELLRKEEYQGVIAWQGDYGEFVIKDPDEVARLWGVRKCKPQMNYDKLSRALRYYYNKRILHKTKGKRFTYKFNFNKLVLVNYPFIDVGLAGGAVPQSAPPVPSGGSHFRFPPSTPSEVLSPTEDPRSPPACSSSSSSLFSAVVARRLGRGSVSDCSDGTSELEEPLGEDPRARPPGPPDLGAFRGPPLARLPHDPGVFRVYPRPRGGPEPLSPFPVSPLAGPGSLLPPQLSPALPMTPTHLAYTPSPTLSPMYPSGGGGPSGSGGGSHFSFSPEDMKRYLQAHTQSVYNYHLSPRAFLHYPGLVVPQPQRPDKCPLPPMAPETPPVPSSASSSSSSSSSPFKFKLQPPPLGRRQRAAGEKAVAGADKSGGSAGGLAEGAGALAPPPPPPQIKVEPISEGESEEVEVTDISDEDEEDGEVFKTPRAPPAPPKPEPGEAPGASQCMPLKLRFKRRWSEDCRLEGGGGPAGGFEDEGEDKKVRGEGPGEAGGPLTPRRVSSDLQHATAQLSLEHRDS
Outline: (§1)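 After expression in yeast as GST fusions, human transcription factors were bound to glutathione beads, DNA-barcoded and mixed with a tag-only sample. The pools were incubated with 200 nmole of a 16-mer random double-stranded DNA library in Tris/NaCl/DTT/glycerol buffer (30 min, room temperature), washed and crosslinked with 0.1% formaldehyde. Proximity ligation with BsaI/T4 ligase ran for 1 h at 37 °C, before PCR amplification and sequencing on an Illumina NextSeq500. Binding signal is a hexamer's read frequency for a factor divided by its frequency for the tag-only sample.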

ETV3L = target: T2, ETV3L (Homo sapiens, UniProt Q6ZN32 1-361)
T2 sequence: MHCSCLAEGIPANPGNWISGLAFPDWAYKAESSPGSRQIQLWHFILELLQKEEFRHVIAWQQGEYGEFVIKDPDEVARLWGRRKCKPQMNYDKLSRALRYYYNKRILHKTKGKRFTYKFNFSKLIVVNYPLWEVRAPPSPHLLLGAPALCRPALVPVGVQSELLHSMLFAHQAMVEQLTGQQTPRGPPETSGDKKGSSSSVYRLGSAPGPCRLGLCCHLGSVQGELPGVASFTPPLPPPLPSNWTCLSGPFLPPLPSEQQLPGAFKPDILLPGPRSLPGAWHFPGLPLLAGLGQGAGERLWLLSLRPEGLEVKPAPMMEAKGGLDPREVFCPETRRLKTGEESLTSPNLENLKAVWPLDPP
Outline: as §1

ETS2 = target: T3, ETS2 (Homo sapiens, UniProt P15036 1-469)
T3 sequence: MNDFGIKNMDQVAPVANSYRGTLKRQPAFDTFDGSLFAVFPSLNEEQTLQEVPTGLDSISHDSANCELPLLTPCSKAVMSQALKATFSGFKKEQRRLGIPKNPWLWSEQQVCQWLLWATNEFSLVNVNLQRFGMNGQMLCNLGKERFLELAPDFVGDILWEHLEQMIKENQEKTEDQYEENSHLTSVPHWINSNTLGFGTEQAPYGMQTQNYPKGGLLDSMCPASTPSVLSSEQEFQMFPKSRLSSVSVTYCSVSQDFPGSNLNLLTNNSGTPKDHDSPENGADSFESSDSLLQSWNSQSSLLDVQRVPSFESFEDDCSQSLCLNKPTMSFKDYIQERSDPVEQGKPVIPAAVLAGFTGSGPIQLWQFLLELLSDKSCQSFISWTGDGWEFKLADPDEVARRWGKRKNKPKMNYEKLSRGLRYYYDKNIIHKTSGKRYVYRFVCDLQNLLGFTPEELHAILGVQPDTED
Outline: as §1

SPDEF = target: T4, SPDEF (Homo sapiens, UniProt O95238 1-335)
T4 sequence: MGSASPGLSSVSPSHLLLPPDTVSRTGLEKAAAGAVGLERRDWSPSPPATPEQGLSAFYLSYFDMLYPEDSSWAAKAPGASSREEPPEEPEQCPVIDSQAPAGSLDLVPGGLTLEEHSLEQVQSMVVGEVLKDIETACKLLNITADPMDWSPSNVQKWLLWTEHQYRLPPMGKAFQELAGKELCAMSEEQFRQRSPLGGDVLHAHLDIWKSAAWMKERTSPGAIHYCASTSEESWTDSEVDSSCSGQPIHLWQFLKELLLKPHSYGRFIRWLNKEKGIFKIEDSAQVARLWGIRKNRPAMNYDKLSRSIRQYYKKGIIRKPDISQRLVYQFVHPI
Outline: as §1

ETV7 = target: T5, ETV7 (Homo sapiens, UniProt Q9Y603 1-341)
T5 sequence: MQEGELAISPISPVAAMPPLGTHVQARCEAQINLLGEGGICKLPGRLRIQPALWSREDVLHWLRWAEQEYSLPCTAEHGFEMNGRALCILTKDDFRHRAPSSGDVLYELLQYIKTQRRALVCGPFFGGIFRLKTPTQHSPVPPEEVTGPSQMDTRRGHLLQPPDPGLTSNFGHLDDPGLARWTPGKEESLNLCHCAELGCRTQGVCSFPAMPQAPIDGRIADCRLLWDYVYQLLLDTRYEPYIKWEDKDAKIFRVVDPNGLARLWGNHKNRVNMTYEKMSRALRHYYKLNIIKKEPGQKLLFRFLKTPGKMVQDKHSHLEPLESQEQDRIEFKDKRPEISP
Outline: as §1

ELF5 = target: T6, ELF5 (Homo sapiens, UniProt Q9UKW6-2 1-255)
T6 sequence: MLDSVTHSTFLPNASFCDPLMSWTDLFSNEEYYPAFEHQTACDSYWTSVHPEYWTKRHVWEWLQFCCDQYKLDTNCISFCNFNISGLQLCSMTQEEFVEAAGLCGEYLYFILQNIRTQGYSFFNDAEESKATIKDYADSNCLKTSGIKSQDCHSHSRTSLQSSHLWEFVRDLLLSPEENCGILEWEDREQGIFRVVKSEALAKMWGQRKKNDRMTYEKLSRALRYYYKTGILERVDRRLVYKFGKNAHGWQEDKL
Outline: as §1

ETV3 = target: T7, ETV3 (Homo sapiens, UniProt P41162-2 1-143)
T7 sequence: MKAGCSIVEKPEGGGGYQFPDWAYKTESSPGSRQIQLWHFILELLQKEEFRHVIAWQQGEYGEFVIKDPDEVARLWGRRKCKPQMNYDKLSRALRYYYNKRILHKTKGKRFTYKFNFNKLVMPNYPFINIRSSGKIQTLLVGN
Outline: as §1

ETV6 = ETV6 (Homo sapiens, UniProt P41212 1-452)
ETV6, sequence (P41212 whole entry): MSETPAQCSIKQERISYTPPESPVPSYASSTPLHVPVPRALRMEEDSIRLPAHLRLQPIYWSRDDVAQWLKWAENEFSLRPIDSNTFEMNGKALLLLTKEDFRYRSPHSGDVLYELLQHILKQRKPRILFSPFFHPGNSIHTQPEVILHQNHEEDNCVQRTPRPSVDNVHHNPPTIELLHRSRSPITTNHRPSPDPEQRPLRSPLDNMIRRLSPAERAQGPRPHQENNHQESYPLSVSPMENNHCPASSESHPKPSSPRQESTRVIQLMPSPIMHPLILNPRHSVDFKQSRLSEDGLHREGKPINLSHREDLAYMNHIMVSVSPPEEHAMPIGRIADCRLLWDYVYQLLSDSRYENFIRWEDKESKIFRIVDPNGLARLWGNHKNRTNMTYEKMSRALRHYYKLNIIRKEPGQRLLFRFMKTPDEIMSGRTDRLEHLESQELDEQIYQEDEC
Outline: as §1

Row | Sequence | binding signal (ERF) | binding signal (ETV3L) | binding signal (ETS2) | binding signal (SPDEF) | binding signal (ETV7) | binding signal (ELF5) | binding signal (ETV3) | binding signal (ETV6)
1 | TTTAAG | 1.3 fold enrichment (6-mer frequency, TF over GST control) | 1.26 fold enrichment (6-mer frequency, TF over GST control) | 1.36 fold enrichment (6-mer frequency, TF over GST control) | 1.44 fold enrichment (6-mer frequency, TF over GST control) | 1.33 fold enrichment (6-mer frequency, TF over GST control) | 1.32 fold enrichment (6-mer frequency, TF over GST control) | 1.24 fold enrichment (6-mer frequency, TF over GST control) | 1.26 fold enrichment (6-mer frequency, TF over GST control)
2 | AAAAAG | 1.22 fold enrichment (6-mer frequency, TF over GST control) | 1.26 fold enrichment (6-mer frequency, TF over GST control) | 1.23 fold enrichment (6-mer frequency, TF over GST control) | 1.18 fold enrichment (6-mer frequency, TF over GST control) | 1.32 fold enrichment (6-mer frequency, TF over GST control) | 1.24 fold enrichment (6-mer frequency, TF over GST control) | 1.23 fold enrichment (6-mer frequency, TF over GST control) | 1.21 fold enrichment (6-mer frequency, TF over GST control)
3 | CTACGA | 1.23 fold enrichment (6-mer frequency, TF over GST control) | 1.24 fold enrichment (6-mer frequency, TF over GST control) | 1.25 fold enrichment (6-mer frequency, TF over GST control) | 1.17 fold enrichment (6-mer frequency, TF over GST control) | 1.26 fold enrichment (6-mer frequency, TF over GST control) | 1.19 fold enrichment (6-mer frequency, TF over GST control) | 1.15 fold enrichment (6-mer frequency, TF over GST control) | 1.16 fold enrichment (6-mer frequency, TF over GST control)
4 | TTAGCT | 1.2 fold enrichment (6-mer frequency, TF over GST control) | 1.16 fold enrichment (6-mer frequency, TF over GST control) | 1.26 fold enrichment (6-mer frequency, TF over GST control) | 1.08 fold enrichment (6-mer frequency, TF over GST control) | 1.17 fold enrichment (6-mer frequency, TF over GST control) | 1.13 fold enrichment (6-mer frequency, TF over GST control) | 1.19 fold enrichment (6-mer frequency, TF over GST control) | 1.26 fold enrichment (6-mer frequency, TF over GST control)
5 | GATGGC | 1.4 fold enrichment (6-mer frequency, TF over GST control) | 1.3 fold enrichment (6-mer frequency, TF over GST control) | 1.27 fold enrichment (6-mer frequency, TF over GST control) | 1.29 fold enrichment (6-mer frequency, TF over GST control) | 1.26 fold enrichment (6-mer frequency, TF over GST control) | 1.3 fold enrichment (6-mer frequency, TF over GST control) | 1.3 fold enrichment (6-mer frequency, TF over GST control) | 1.31 fold enrichment (6-mer frequency, TF over GST control)
6 | GATGCT | 1.3 fold enrichment (6-mer frequency, TF over GST control) | 1.28 fold enrichment (6-mer frequency, TF over GST control) | 1.25 fold enrichment (6-mer frequency, TF over GST control) | 1.2 fold enrichment (6-mer frequency, TF over GST control) | 1.29 fold enrichment (6-mer frequency, TF over GST control) | 1.21 fold enrichment (6-mer frequency, TF over GST control) | 1.29 fold enrichment (6-mer frequency, TF over GST control) | 1.16 fold enrichment (6-mer frequency, TF over GST control)
7 | AATAAA | 1.29 fold enrichment (6-mer frequency, TF over GST control) | 1.29 fold enrichment (6-mer frequency, TF over GST control) | 1.31 fold enrichment (6-mer frequency, TF over GST control) | 1.22 fold enrichment (6-mer frequency, TF over GST control) | 1.24 fold enrichment (6-mer frequency, TF over GST control) | 1.2 fold enrichment (6-mer frequency, TF over GST control) | 1.18 fold enrichment (6-mer frequency, TF over GST control) | 1.34 fold enrichment (6-mer frequency, TF over GST control)
8 | TAACGC | 1.06 fold enrichment (6-mer frequency, TF over GST control) | 1.18 fold enrichment (6-mer frequency, TF over GST control) | 1.15 fold enrichment (6-mer frequency, TF over GST control) | 1.15 fold enrichment (6-mer frequency, TF over GST control) | 1.01 fold enrichment (6-mer frequency, TF over GST control) | 1.13 fold enrichment (6-mer frequency, TF over GST control) | 1.2 fold enrichment (6-mer frequency, TF over GST control) | 1.17 fold enrichment (6-mer frequency, TF over GST control)
9 | TGAACT | 1.31 fold enrichment (6-mer frequency, TF over GST control) | 1.23 fold enrichment (6-mer frequency, TF over GST control) | 1.23 fold enrichment (6-mer frequency, TF over GST control) | 1.16 fold enrichment (6-mer frequency, TF over GST control) | 1.21 fold enrichment (6-mer frequency, TF over GST control) | 1.23 fold enrichment (6-mer frequency, TF over GST control) | 1.24 fold enrichment (6-mer frequency, TF over GST control) | 1.22 fold enrichment (6-mer frequency, TF over GST control)
